# From ChEMBL document CHEMBL3988442, “University of Dundee, Small-Polar-MMV Screening Library” (2021)
# About 13,000 (27%) of roughly 48,000 compounds showed an effect of 50% or more. This is one part of the list.
# Test system: Wolbachia pipientis
# Experiment: Anti-Wolbachia Cell-Based Screen
# Format: functional
# Design: scale not given: in the data most compounds retested in dose-response had high values
# Settings: 5 µM
row,SMILES,Percent Effect
1,CCN(C)C(=O)c1cnc(-c2noc3cc(N4CCCCC4)ccc23)s1,-13.96%
2,O=C(NC1CC1)C1CCN(Cn2nc(-c3ccccc3)oc2=O)CC1,10.01%
3,CC(C)NCc1nc(-c2ccc3c(c2)OCO3)c[nH]1.Cl.Cl,8.786%
4,COCc1nc2cc3c(cc2c(=O)o1)OCCCO3,-7.292%
5,O=C(NCCNc1cnccn1)N1CCCC1,0.5946%
6,CC(C)(C)OC(=O)N1CCN(c2ccc(F)cc2)CC1C(=O)O (configuration not stated),89.96%
7,O=C(NCCNc1cnccn1)NCC1CCS(=O)(=O)C1 (configuration not stated),-2.4%
8,Cc1ccc(CNC(=O)c2c[nH]nc2NC(=O)COCC2CC2)cc1,-19.21%
9,NC(=O)CN1CCN(c2ccnc3c(F)ccc(F)c23)CC1,3.08%
10,Cn1c2c(c(=O)n1C)CN(C(=O)c1ccsc1)CCC2,-11.42%
11,c1cc(-c2cnccn2)cc(-c2ccn(CCN3CCCC3)n2)c1,1.985%
12,O=C(NCc1ccc(F)cc1)NCC(O)(c1cccs1)C1CC1 (configuration not stated),0.4051%
13,CC1CCCN(c2nccn3c(=O)[nH]nc23)C1 (configuration not stated),119.4%
14,Cc1ncnc2c1CCN(C(=O)Cc1cccc(F)c1)CC2,0.1924%
15,CN(C)C(=O)N1Cc2ccccc2C2(CCN(C3CCOCC3)CC2)C1,-2.498%
16,CC(=O)NCc1nnc2n1CCN(c1ncnc3c1CCC3)CC2,-4.362%
17,COc1ccc(F)c(-c2cc(O)nc(N)n2)c1,-16.24%
18,CC(C)Cc1ncc2c(n1)CN(c1cc(N)nc(N)n1)C2,16.38%
19,CC(=O)N(C)c1nc(CN2CCN(Cc3nccn3C)CC2)cs1,-41.34%
20,CCc1ccc(CN2CCc3ncnc(N4CCOCC4)c3CC2)o1.O=C(O)C(F)(F)F,10.74%
21,CS(=O)(=O)NCCNC(=O)c1cnc(-c2ccccc2)nc1,5.162%
22,O=C(NCc1cnc2n1CCN(Cc1ccsc1)CC2)C1CCC1.O=C(O)C(F)(F)F,-9.045%
23,CC(C)C1=NOC2(CCN(S(C)(=O)=O)CC2)C1,106.9%
24,OC(CN(Cc1ccccc1)Cc1cccnc1)c1cccs1 (configuration not stated),-7.082%
25,CCc1cccc(NC(=O)CCC(=O)N(C)Cc2nc(C)c[nH]2)c1,-13.69%
26,CN1C(=O)CC2(CCN(Cc3cnn(C)c3)CC2)c2ccccc21,0.9694%

row,SMILES,Percent Effect
1,C[C@@H]1CN(C(=O)c2ccc(=O)[nH]c2)CC[C@@]1(O)C1CCOCC1,-4.844%
2,CC(C)Cc1cc(C(=O)NCC(O)CN2CCCCCC2)on1 (configuration not stated),-21.74%
3,CCS(=O)(=O)N1CCc2nc(C3CCN(C(=O)C4CC4)C3)nc(O)c2C1 (configuration not stated),88.69%
4,Cc1ccc(C)c(CSc2nnc(C(N)Cc3ccccc3)o2)c1.Cl (configuration not stated),112.4%
5,O=C(O)C1c2nc[nH]c2CCN1Cc1cc(-c2ccccc2)no1 (configuration not stated),-8.907%
6,COCCCNC(=O)CCn1nc(C)c2ccccc21,5.056%
7,Cc1noc(C)c1CN1CCCC2(C1)CN(Cc1nccn1C)CCO2.O=C(O)C(F)(F)F.O=C(O)C(F)(F)F (configuration not stated),-4.465%
8,COc1cccc(S(=O)(=O)CCNC(C)Cn2cccn2)c1 (configuration not stated),-1.101%
9,Cc1nccn1-c1cccc(C2CCCN(C3CCCC3)C2)n1 (configuration not stated),98.22%
10,CCCn1ncc(C(=O)N(C)Cc2cc(C3CC3)[nH]n2)c1C,103.9%
11,Cc1ccc(NCc2ncc(C(C)(C)C)o2)c(Cl)c1,-11.33%
12,O=C(c1ccc(=O)[nH]n1)N1CCc2ccccc21,6.411%
13,O=C(O)c1cc(-c2ccoc2)cc(S(=O)(=O)N2CCSCC2)c1,11.83%
14,c1cnn(CC2CN(CCCOc3ccc4c(c3)OCO4)CCO2)c1 (configuration not stated),1.566%
15,FC(F)(F)c1ccc(CNC[C@H]2COCc3nc4cccnc4n32)cc1,-6.835%
16,COCCN1CC(C(=O)N(C)Cc2csc(C)n2)CC1=O (configuration not stated),9.291%
17,O=C(C1CCS(=O)(=O)C1)N1CCN(c2cnccn2)CC1 (configuration not stated),-8.289%
18,CCS(=O)(=O)Nc1cnn(Cc2cccc(F)c2)c1,105.7%
19,CC(NCc1c(C(C)C)nn(C)c1N(C)C)C(=O)NC1CCCC1.Cl (configuration not stated),-15.88%
20,CNC(=O)c1ccc(-n2c(COCC(=O)O)nc3c(C)cccc32)o1,-7.772%
21,CCc1cnc(CNC(=O)NCCc2ccc(O)cc2)s1,101.6%
22,CCCn1cc(-c2cc(C(=O)N(C)C)c3cccc(C)c3n2)cn1,108.4%
23,CCOC(C)c1nc(CN2CCN(c3ncc(C)cn3)CC2)cs1 (configuration not stated),0.6685%
24,O=C(c1ccccc1)N1CCCC(Nc2ccc(F)cc2)C1 (configuration not stated),-11.95%
25,Cn1cnnc1C1CCCN(C(=O)c2ccc3c(c2)OCCCO3)C1 (configuration not stated),0.4143%
26,c1cc(-c2nnc(C3(c4ccc5c(c4)OCO5)CCOCC3)o2)ccn1,-12.56%

row,SMILES,Percent Effect
1,O=C(C[S+]([O-])Cc1cccc(Cl)c1)NC1CCCC1 (configuration not stated),-4.291%
2,O=C(Cc1cccs1)N1CCCCC1c1ccn2ccnc2n1 (configuration not stated),83.71%
3,CCS(=O)(=O)c1ncc(CN(C)CCc2ccccn2)n1CCOC,-7.108%
4,c1cc(-c2noc(CN3CCn4c(nnc4C4CC4)C3)n2)co1,-9.374%
5,COc1nn(C)cc1C(=O)N1CCC(c2ccccc2)C1 (configuration not stated),121.1%
6,O=C(c1ccccc1)C1CCN(c2cncc(-n3cccn3)n2)CC1,6.831%
7,NC(=O)C1CCN(C(=O)NCc2ccccc2Cn2cncn2)CC1,-13.11%
8,CC(C)N1CC(C(=O)NCCOc2ccc3c(c2)OCO3)CC1=O (configuration not stated),7.499%
9,CCCS(=O)(=O)N1CCC2(CC1)COCCN(C(C)=O)C2,-12.8%
10,CN1C2(CCN(Cc3ccc(F)cc3)C2)c2ccccc2S1(=O)=O (configuration not stated),8.528%
11,Cc1cc(=O)n(C)cc1NC(=O)Cc1cccc(Cl)c1,5.962%
12,CCC(C)N(Cc1cccnc1)Cc1ccccc1Cn1cccn1 (configuration not stated),1.099%
13,CCc1nc(CN2CCCN(C(=O)c3c(C)noc3C)CC2)cs1,-12.93%
14,CCN(CC)C(=O)CN(C)C(=O)c1cccn1CCc1ccccc1,1.592%
15,CCCC(O)CN1CCC(=O)N(CC)Cc2cc3c(cc21)OCO3 (configuration not stated),85.4%
16,CN(C)c1ncc(-c2cc(C(=O)NC(C)(C)CO)n(CC3CC3)c2)cn1,111.9%
17,NC(=O)c1cccc2nc([C@H]3CCN(Cc4ccccc4F)C3)[nH]c12,1.754%
18,COCCCNC(=O)N1CCC(CNC(=O)c2cnn(C)c2)CC1,114%
19,Cc1nnc(NC(=O)NCc2ccc(N3CCN(C)CC3)nc2)s1,5.046%
20,CN(C)CCN1CCO[C@H]2CCN(C(=O)c3cccs3)CC[C@@H]21.O=C(O)C(F)(F)F.O=C(O)C(F)(F)F,-1.673%
21,Cc1noc(COCC(=O)Nc2cc(C)c(Br)cn2)n1,-3.051%
22,CC(C)[C@]1(O)CN(C(=O)CNC(N)=O)C[C@H]1C,90.92%
23,CC(NC(=O)Nc1nccs1)c1ccc(S(C)(=O)=O)cc1 (configuration not stated),7.495%
24,CCc1noc(CS(=O)(=O)CC(=O)N2c3ccccc3CC2C)n1 (configuration not stated),1.089%
25,CCc1cc(N2C[C@H](C3CC3)[C@@H](N)C2)nc(N2CCCC2)n1,13.06%
26,Cc1nnc(CN2CCC(Oc3ccc(C)c(C)c3)CC2)o1,-18.16%

row,SMILES,Percent Effect
1,CN(Cc1ccco1)C(=O)[C@@]12CNC[C@@H]1CN(C1CCCC1)C2,-1.971%
2,O=C(C1CN(Cc2ccoc2)CC12CCOCC2)N1CCCC1 (configuration not stated),-22.56%
3,CCC1CN(C(=O)c2ccc(Cl)cc2O)CCN1C(C)C (configuration not stated),-0.08814%
4,CCN(CC)CC(=O)Nc1ccc(-n2ccc(C(N)=O)n2)cc1,-9.684%
5,O=C(NCc1cccs1)c1nc2c(o1)CN(c1ncccn1)C2,0.5771%
6,Cc1cc(C)n(CCC(=O)OCC(=O)N2CCc3sccc3C2)n1,1.296%
7,Cc1nn(C)c(Cl)c1CNCc1cccnc1N1CCCCC1.Cl,128.1%
8,CCc1ccccc1C(=O)N1CCCC1CC(=O)c1cnn(C)c1 (configuration not stated),88.86%
9,CCOCC(=O)Nc1nccn1Cc1ccc(Br)cc1,-3.698%
10,Cc1noc(C)c1CN(C)Cc1cnc(N2CCOCC2)nc1,-2.338%
11,CNC(=O)C1(c2cnccn2)CCCN1C(=O)c1cccc(C)n1 (configuration not stated),90.25%
12,COc1ccc2c(c1)CN(Cc1ccco1)C(=O)CCN2,81.17%
13,Cc1nn(C)c2nc(N3CCCCC3c3nccs3)sc12 (configuration not stated),111.2%
14,COCC(=O)NCc1cccc(OCCN(C)C2CCOCC2)c1,-0.3867%
15,Cc1ccc(CN2CC[C@H]3CO[C@H](CN4CCN(C)CC4)[C@H]3C2)o1.O=C(O)C(F)(F)F.O=C(O)C(F)(F)F.O=C(O)C(F)(F)F,-46.51%
16,O=C(NCCCNC(=O)c1cccc(O)c1)Nc1ccc(Cl)cc1,112%
17,CCN1CC2(CCN(C(=O)N(C)C)CC2)COc2ccccc2S1(=O)=O,88.03%
18,Cc1ccc(N2CC3(CCN(S(=O)(=O)C4CC4)C3)C2)nn1,-11.71%
19,COCCC(=O)N1CCC2(CN(Cc3ccc(OC)c(F)c3)C2)C1,5.323%
20,COCCC(=O)N1CCC2(COCc3cnc(-c4cccnc4)nc32)C1 (configuration not stated),82.83%
21,CN(C)CCN(C)C(=O)NC1CCC(Oc2ccccc2C#N)CC1 (configuration not stated),-10.57%
22,NCc1cnn(-c2ccccc2C(=O)N2CCCC(C(N)=O)C2)c1 (configuration not stated),94.05%
23,O=C1NCC2(CCCN(c3ncnc4c3CCC4)CC2)O1 (configuration not stated),82.73%
24,Cc1c(CN2CCCC(c3[nH]ncc3S(C)(=O)=O)C2)cnn1C (configuration not stated),3.915%
